Screens deposited in PubChem by several laboratories.
Sampled rows, rich in hits. Any-hit rate of the full collection: about 3%.
KKLEB tox: cytotoxicity in KKLEB CF airway cells, primary screen, cytotoxicity control for CF NF-kB inhibitor project, cell-based, uHTS, fluorescence assay plates; KKLEB CF airway cells viability, ATPlite luminescence, overnight; hits give low values; cells stimulated with P. aeruginosa culture filtrate; activity change (cytotoxicity), % at 5 µM; 360,000 compounds, 0.36% hits; AID 602141, 2011;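 active = corrected activity change at or below -50% at 5 µM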
Peg3 promoter: Peg3 promoter-driven luciferase inhibitors, primary screen, cell-based, HeLa, luciferase luminescence; 360,000 compounds, 1.7% hits; inhibition, % at 20 µM; HeLa PEG-Prom luciferase reporter, overnight;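 active = inhibition of at least 50% at 20 µM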
HIF-2a block: HIF-2a reporter inhibitors, primary screen, luminescence, 786-0 RCC cells; 786-0 RCC cells HIF-2a reporter, luciferase luminescence, overnight; inhibition, % at 18.8 µM; 360,000 compounds, 0.72% hits; AID 624352, 2012;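 active = inhibition of the luminescence signal of 40% or more relative to plate controls, in a single-dose primary screen at 18.75 µM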
MITF TRPM1 inh: inhibitors of MITF-dependent TRPM1 promoter reporter, primary screen, cell-based, SK-MEL-5, single point, luciferase | 330,000 compounds, 0.83% hits | inhibition, % at 12.5 µM | SK-MEL-5 TRPM1 promoter luciferase, 24 h | AID 488899, 2010;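 active = mean inhibition across replicates of 60% or more, whatever share of single replicates reaches that level; inconclusive = some that reach 60%, reason not given; inactive = mean inhibition across replicates below 60%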
CF NFkB inh: inhibitors of PAF-induced NF-kB signaling, primary screen, cell-based, GFP fluorescence, uHTS. KKLEB NF-kB-GFP reporter, GFP fluorescence overnight. inhibition, % at 5 µM. 360,000 compounds, 0.86% hits;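 active = at least 50% inhibition at 5 µM, scaled per plate between neutral and stimulator controls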;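 note: PAF is a Pseudomonas aeruginosa culture filtrate used as stimulus; plate controls were PAF-stimulated DMSO wells for no effect and unstimulated DMSO wells for full effect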
EBV LMP1 NFkB: EBV LMP1-driven NF-kappaB luciferase reporter inhibitors, primary screen, cell-based, luminescence, single point. 350,000 compounds, 0.69% hits. LMP1-induced NF-kappaB luciferase reporter cells. AID 504558, 2011. inhibition, % at 12.5 µM; in the data active = inhibition above about 41%; inconclusive = no clear call, values can overlap the other calls;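 note: 0% = neutral control wells and 100% = reference inhibitor control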
* marks the source's active call; other numbers are inactive results; ? = inconclusive; . = not tested or not shown; ! = not active in a repeat.

SMILES	KKLEB tox	Peg3 promoter	HIF-2a block	MITF TRPM1 inh	CF NFkB inh	EBV LMP1 NFkB
O=C(NC(c1ccccc1)c1ccsc1)C1CCN(CCOc2ccc(Cl)cc2Cl)CC1 (stereo not drawn)	-31	54*	-13	.	8	.
CCOC(=O)Nc1cc2c(cc1[N+](=O)[O-])-c1ccccc1C2=O	13	-111	-120	4	6	-14
COC(CNC(=O)c1ccc(N2CCC3(CC2)OCCO3)c([N+](=O)[O-])c1)OC	-2	4	1	-1	10	51*
CC(C)C[C@H](N)c1nnc(S(=O)(=O)Cc2ccc(F)cc2)o1	-12	114*	17	33	90*	3
CCOC(=O)N1CCN(C(=O)c2[nH]c(C(F)(F)F)nc2-c2ccccc2)CC1	-7	11	3	.	-5	.
CC(C)C[C@H]1CN(CCCC[C@H]2CNC(=O)C(=O)N2Cc2ccccc2)C(=O)C(=O)N1CCc1ccc(O)cc1	.	.	0	.	.	.
Cc1cccc(OCC(O)Cn2c(=N)n(CCN3CCCCC3)c3ccccc32)c1 (stereo not drawn)	-14	95*	25	79*	14	6
COc1ccc(Br)cc1S(=O)(=O)N1CCN=C1c1ccccc1	2	26	19	7	4	-2
CC(=O)N1CCC(C(=O)Nc2cc(S(=O)(=O)N3CCCCC3)ccc2C)CC1	-1	-5	10	.	-14	5
Cc1ccc(NC(=O)COc2ccccc2CNC(C)(C)CC(C)(C)C)cc1	-18	75*	-35	52	30	-2
O=C1Nc2ccccc2-n2nnnc2C1N1CCN(C(=O)C2CCCO2)CC1 (stereo not drawn)	.	.	13	.	.	.
Cc1ccn2c(Nc3ccccc3)c(-c3ccccn3)nc2c1	-21	33	-22	?	27	59*
O=C(NC1CCCCC1)c1nc(-c2c(F)cccc2F)oc1-c1ccccc1	.	.	-24	.	.	.
COc1cc(Cl)c(C)cc1NC(=O)c1ccccc1NC(=O)CN1CCN(c2ccccn2)CC1	-6	91*	19	.	11	-3
CC(C)c1ccc(S(=O)(=O)/N=C2\C=C(NS(=O)(=O)c3ccccc3)C(=O)c3ccccc32)cc1	-3	-7	-13	20	74*	-2
CCOC(=O)C1CCCN(C(=O)c2cccc(Cl)c2)CC1 (stereo not drawn)	-5	-4	4	.	-24	.
Cc1noc2ncnc(Sc3ccc(Br)cc3)c12	-5	99*	0	-17	29	8
COc1cc2c(cc1N)-c1ccc(N)cc1C2=O	12	-278	-244	.	-102	-35
C[C@H]1CN([C@@H](C)CO)C(=O)c2cc(-c3cccc(F)c3)cnc2O[C@H]1CN(C)C(=O)c1cnccn1	-2	1	2	.	-5	-10
O=C1C=C(O)c2[nH]c(=O)ccc2C1=O	4	-8	6	-11	11	9
CN(C)c1ccc(C=c2c3ccccc3n3c2c2ccccc2[n+]3C)cc1	-8	71*	-9	-12	23	-5
COc1ccc(CN(C)C(=O)c2cccc(NC(=O)CC3SC(N4CCCCC4)=NC3=O)c2)c(OC)c1 (stereo not drawn)	8	54*	-5	63*	7	?
Cc1cc(C)c(S(=O)(=O)Nc2ccc3c4c(cccc24)CC3)c(C)c1	-34	16	18	?	57*	20
CCc1nc2ccc(C(=O)NCc3ccc(OC)cc3)cn2c1N(C)C(=O)Cc1ccccc1	-7	6	-3	.	3	.
Cc1ccc(N/N=C(\C#N)C(N)=S)cc1C	0	-8	-80	2	67*	?
SMILES	KKLEB tox	Peg3 promoter	HIF-2a block	MITF TRPM1 inh	CF NFkB inh	EBV LMP1 NFkB
O=C(COC(=O)c1ccc2c(c1)C(=O)N(c1cccc3ncccc13)C2=O)c1ccc(Cl)cc1	4	13	0	48	-7	-1
O=C(CCl)N=c1sccn1Cc1cccc2ccccc12	-98*	34	25	53	91*	5
O=C1CC(C(=O)Nc2ccccc2)C2(CCCCC2)O1 (stereo not drawn)	-7	5	11	7	1	65*
COc1ccc(CCn2c(=N)c(C(=O)NCc3ccco3)cc3c(=O)n4ccccc4nc32)cc1OC	-7	7	2	-4	-25	0
C[C@H](CO)N1C[C@H](C)[C@@H](CN(C)Cc2ccc(Oc3ccccc3)cc2)OCc2cnnn2CCCC1=O	4	0	8	.	-8	6
O=C1CCCCCC[C@@H](O)[C@H](O)C[C@H](c2ccccc2)O1	.	.	5	.	.	.
Nc1ccc(-c2nc3ccc(-c4nc5ccccc5o4)cc3[nH]2)cc1	-76*	73*	-275	-42	37	-26
CC1=CC(=O)C=C(C)C1=NOS(=O)(=O)c1ccccc1	-7	82*	63*	29	21	29
CC(C)C(=O)NC(c1ccco1)c1ccc2cccnc2c1O (stereo not drawn)	-2	53*	4	76*	-6	21
Cc1ccc2nc(Cl)c3nnnn3c2c1	-20	111*	-5	40	71*	-13
CC(=O)Nc1cc(-c2ccccc2CN(C)C)cn2c(-c3ccc(C(C)=O)cc3)cnc12	-1	-8	-15	.	15	.
COCCNC(=O)C1(C)CCCN(C(=O)CCc2ccccc2)C1 (stereo not drawn)	-31	7	7	.	7	.
COc1ccc(CN2CCN(Cc3c[nH]c4ccccc34)CC2)cc1OC	5	-21	20	.	2	-2
CN[C@@H](CO)C(=O)NC[C@H]1O[C@@H](n2cnc3c(=O)[nH]c(N)nc32)[C@H](O)[C@@H]1O	1	9	19	.	5	.
CN1/C(=C\C(=O)c2cccnc2)C(C)(C)c2ccccc21	-8	-56	-63	-20	-1	-12
COc1ccc(N2CCc3c(C)nc4c(OC)cc(OC)cc4c32)cc1	2	74*	28	-8	-154	3
CC1(C)OC(=O)C=C[C@]2(C)[C@H]3CC[C@@]4(C)[C@H](c5ccoc5)OC(=O)[C@H]5O[C@]54[C@]3(C)C(=O)C[C@@H]12	9	2	11	10	-13	-7
Cn1c(=O)[nH]c(=O)c2c1nc(CN1CCOCC1)n2CCCc1ccccc1	21	5	9	-10	-45	85*
